Test results published in PubChem BioAssay (EPA / NIEHS).
Inconclusive results are not listed. Activity calls are given as the source filed them. How the source made its calls, unless noted: active means hit-call score of the fitted dose curve at least 0.9, where 1 is the maximum; inconclusive means response in the unintended direction; inactive means score below 0.9.

Experiments:
[1] = target: Estrogen receptor beta (Homo sapiens) (UniProt Q92731); test: OT_ER_ERbERb_1440: Odyssey Thera (OT) 24-hour HEK293T Protein-Complementation Assay for Estrogen Receptor-beta/-beta Homodimer (AID 2283380);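 further: scored as signal increase over DMSO baseline for both agonists and antagonists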
Outline: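 HEK293T cells stably expressing ER beta LBD (aa 310-547) homodimer fragment-complementation reporter, dosed 24 h. Cells formaldehyde-fixed, Draq5-stained; gain in nuclear (agonist) or nuclear plus cytoplasmic (antagonist) fluorescence versus DMSO read by laser scanning cytometry.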

[2] = target: Retinoic acid receptor RXR-alpha (Homo sapiens) (UniProt P19793); test: OT_NURR1_NURR1RXRa_0480: Odyssey Thera (OT) 8-hour HEK293T Protein Complementation Assay for Nurr1/retinoid X receptor (RXR) (AID 2283385)
Outline: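 Interaction of Nurr1 with RXRα read as reconstituted reporter fluorescence in a HEK293T fragment-complementation system, 8 h post-treatment; increase over DMSO baseline analysed.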

[3] = target: Retinoic acid receptor RXR-alpha (Homo sapiens) (UniProt P19793); test: OT_NURR1_NURR1RXRa_1440: Odyssey Thera (OT) 24-hour HEK293T Protein Complementation Assay for Nurr1/retinoid X receptor (RXR) (AID 2283386)
Outline: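 Gain in fluorescence, fitted relative to DMSO, reflects Nurr1–RXRα association in HEK293T cells after 24 h dosing. Bait and prey are each linked to a reporter-protein fragment that reassembles on interaction.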

[4] = target: Peroxisome proliferator-activated receptor gamma (Homo sapiens) (UniProt P37231); test: OT_PPARg_PPARgSRC1_0480: Odyssey Thera (OT) 8-hour Protein-Complementation Assay for Peroxisome Proliferator-activated Receptor Gamma / SRC-1 Co-activator (AID 2283387);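 further: nuclear to cytoplasmic split Venus YFP fluorescence ratio reporting PPARg SRC-1 interaction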
Outline: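 HEK293T transiently transfected with PPARg and SRC-1 fused to Venus YFP fragments, compounds 8 h at 37C. Fixed, Draq5-stained cells imaged; nuclear/cytoplasmic 488 nm fluorescence ratio over at least 350 cells per image; gain fitted versus DMSO.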

[5] = target: Peroxisome proliferator-activated receptor gamma (Homo sapiens) (UniProt P37231); test: OT_PPARg_PPARgSRC1_1440: Odyssey Thera (OT) 24-hour Protein-Complementation Assay for Peroxisome Proliferator-activated Receptor Gamma/ SRC-1 Co-activator (AID 2283388)
Outline: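 Transient HEK293T, YFP fragments 1-158/159-239 (mutant IFP1/IFP2) fused to PPARg/SRC-1; 24 h dosing; fix 4% formaldehyde, Draq5; Opera imaging 488/635 nm; N/C ratio, gain vs DMSO.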

[6] = CEETOX_H295R_OHPREG: CeeTox H295R High-throughput Steroidogenesis Assay for OH-Pregnenolone (OHPREG) (AID 2283434; active means hit-call score of the fitted dose curve at least 0.9, where 1 is the maximum; inactive means score below 0.9); details: actives raise or lower the signal
Outline: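 H295R, 10 uM forskolin pre-stim 48 h; test chemical 48 h, 0.1% DMSO final. MTBE extraction, reverse-phase C18 HPLC-ESI+ MS/MS of medium. Gain/loss vs DMSO; viability by MTT in same wells.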

[7] = target: Estrogen receptor (Homo sapiens) (UniProt P03372); test: OT_ERa_GFPERaERE_0480: Odyssey Thera (OT) 8-hour HeLa Transcription Induction Assay for Estrogen Receptor (AID 2283381; active means hit-call score of the fitted dose curve at least 0.9, where 1 is the maximum; inactive means score below 0.9)
Outline: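 Fluorescence microscopy with high-content image analysis measures ERE-driven GFP induction in HeLa cells at 8 h post-dose. Increases fitted against DMSO baseline.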

[8] = target: Estrogen receptor (Homo sapiens) (UniProt P03372); test: OT_ERa_GFPERaERE_0120: Odyssey Thera (OT) 2-hour HeLa Transcription Induction Assay for Estrogen Receptor (AID 2283382)
Outline: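 Fluorescence-microscopy images of the GFP-ERα/ERE reporter, scored by high-content image algorithms, give the readout. HeLa exposure lasted 2 h, and only signal increase over DMSO was fitted.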

[9] = target: Bile acid receptor (Homo sapiens) (UniProt Q96RI1); test: OT_FXR_FXRSRC1_1440: Odyssey Thera (OT) 24-hour HEK293T Protein-Complementation Assay for Farnesoid X receptor/SRC-1 Co-activator (AID 2283384)
Outline: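 Protein-fragment complementation: FXR and SRC-1 fused to reporter fragments that reassemble on interaction, read by fluorescence intensity. Human HEK293T cells measured 24 h post-dose; positive-direction fit versus DMSO.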

[10] = target: Bile acid receptor (Homo sapiens) (UniProt Q96RI1); test: OT_FXR_FXRSRC1_0480: Odyssey Thera (OT) 8-hour HEK293T Protein-Complementation Assay for Farnesoid X receptor/SRC-1 Co-activator (AID 2283383)
Outline: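 Binding of FXR to coactivator SRC-1 was read as fluorescence from a reconstituted split reporter in HEK293T cells, 8 h after chemical addition. Only increases in signal versus DMSO were fit.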

[11] = CEETOX_H295R_11DCORT: CeeTox H295R High-throughput Steroidogenesis Assay for 11-Deoxycortisol (11DCORT) (AID 2283432; active means hit-call score of the fitted dose curve at least 0.9, where 1 is the maximum; inactive means score below 0.9;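 further: human adrenal H295R cells prestimulated with 10 µM forskolin for 48 h; 11-deoxycortisol secreted into the medium measured by LC-MS/MS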); details: actives raise or lower the signal
Outline: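 H295R cells prestimulated 48 h with 10 uM forskolin, then exposed 48 h to chemical in 0.1% DMSO. 11-Deoxycortisol in medium quantified by HPLC-MS/MS after MTBE extraction; bidirectional fit versus DMSO. MTT viability read in same wells.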

[12] = CEETOX_H295R_CORTIC: CeeTox H295R High-throughput Steroidogenesis Assay for Corticosterone (CORTIC) (AID 2283437; active means hit-call score of the fitted dose curve at least 0.9, where 1 is the maximum; inactive means score below 0.9;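 further: human H295R adrenal cells prestimulated with forskolin before chemical exposure; corticosterone secreted into medium quantified by mass spectrometry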); details: actives raise or lower the signal
Outline: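 48 h forskolin (10 uM) prestim, then 48 h chemical exposure, final DMSO 0.1%. Readout: corticosterone in medium by LC-MS/MS after MTBE extraction. Gain/loss fit vs DMSO; MTT viability in same wells.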

[13] = CEETOX_H295R_CORTISOL: CeeTox H295R High-throughput Steroidogenesis Assay for Cortisol (AID 2283438; active means hit-call score of the fitted dose curve at least 0.9, where 1 is the maximum; inactive means score below 0.9); details: actives raise or lower the signal
Outline: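 Cortisol measured by HPLC-MS/MS after MTBE extraction of medium from H295R cells exposed 48 h to chemical (0.1% DMSO), following 48 h prestimulation with 10 uM forskolin. Viability assessed by MTT in the same wells.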

[14] = CEETOX_H295R_DOC: CeeTox H295R High-throughput Steroidogenesis Assay for DOC (AID 2283439; active means hit-call score of the fitted dose curve at least 0.9, where 1 is the maximum; inactive means score below 0.9); details: actives raise or lower the signal
Outline: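 11-Deoxycorticosterone quantified in medium by MTBE extraction and HPLC-MS/MS after 48 h chemical exposure (0.1% DMSO) of forskolin-primed (10 uM, 48 h) H295R cells. Same-well MTT viability; data fitted bidirectionally against DMSO.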

[15] = CEETOX_H295R_ESTRADIOL: CeeTox H295R High-throughput Steroidogenesis Assay for Estradiol (AID 2283440; active means hit-call score of the fitted dose curve at least 0.9, where 1 is the maximum; inactive means score below 0.9;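 further: estradiol secreted into medium quantified by LC-MS/MS after dansyl derivatisation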); details: actives raise or lower the signal
Outline: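 Following OECD 456 with minor changes, H295R cells received 10 uM forskolin for 48 h and then test chemical for 48 h. Hormone output was read by HPLC-MS/MS, with cytotoxic concentrations diluted until MTT viability reached ≥70%.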

[16] = CEETOX_H295R_ESTRONE: CeeTox H295R High-throughput Steroidogenesis Assay for Estrone (AID 2283441; active means hit-call score of the fitted dose curve at least 0.9, where 1 is the maximum; inactive means score below 0.9); details: actives raise or lower the signal
Outline: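 Estrone secreted into medium quantified by LC-MS/MS after dansyl chloride derivatization, following 48 h chemical exposure (0.1% DMSO final) of forskolin-prestimulated (10 uM, 48 h) H295R cells; gain or loss fitted against DMSO; MTT viability in same wells.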

Measured: AC50

Estrogen receptor beta (Homo sapiens), sequence (Q92731 whole entry, looked up, the tested form may be a part): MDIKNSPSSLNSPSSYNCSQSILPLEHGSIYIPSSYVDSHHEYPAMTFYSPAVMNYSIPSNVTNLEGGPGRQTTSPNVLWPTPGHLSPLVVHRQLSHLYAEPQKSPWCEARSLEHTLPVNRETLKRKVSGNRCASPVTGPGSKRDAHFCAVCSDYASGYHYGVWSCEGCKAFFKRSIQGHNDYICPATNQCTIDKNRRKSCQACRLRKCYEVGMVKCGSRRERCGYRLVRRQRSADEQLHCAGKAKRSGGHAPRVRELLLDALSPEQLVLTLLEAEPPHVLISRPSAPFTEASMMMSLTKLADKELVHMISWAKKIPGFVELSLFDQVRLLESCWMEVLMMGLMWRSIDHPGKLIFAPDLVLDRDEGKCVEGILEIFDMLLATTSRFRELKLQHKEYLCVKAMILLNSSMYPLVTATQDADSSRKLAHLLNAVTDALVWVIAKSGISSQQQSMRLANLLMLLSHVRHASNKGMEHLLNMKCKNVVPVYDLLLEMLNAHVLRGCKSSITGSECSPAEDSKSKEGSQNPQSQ
Peroxisome proliferator-activated receptor gamma (Homo sapiens), sequence (P37231 whole entry, looked up, the tested form may be a part): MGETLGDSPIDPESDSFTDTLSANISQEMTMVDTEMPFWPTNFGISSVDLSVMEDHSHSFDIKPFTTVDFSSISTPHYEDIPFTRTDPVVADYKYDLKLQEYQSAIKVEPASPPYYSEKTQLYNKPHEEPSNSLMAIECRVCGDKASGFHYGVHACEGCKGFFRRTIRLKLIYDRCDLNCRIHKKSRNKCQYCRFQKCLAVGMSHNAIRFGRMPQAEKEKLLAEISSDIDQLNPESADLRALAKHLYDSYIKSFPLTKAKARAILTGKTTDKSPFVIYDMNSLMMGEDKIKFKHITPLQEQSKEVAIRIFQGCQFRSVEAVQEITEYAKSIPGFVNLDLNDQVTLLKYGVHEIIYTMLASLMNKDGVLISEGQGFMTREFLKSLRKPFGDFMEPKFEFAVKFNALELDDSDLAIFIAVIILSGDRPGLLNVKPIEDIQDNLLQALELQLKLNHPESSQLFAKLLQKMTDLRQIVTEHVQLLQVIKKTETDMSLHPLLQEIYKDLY
Estrogen receptor (Homo sapiens), sequence (P03372 whole entry, looked up): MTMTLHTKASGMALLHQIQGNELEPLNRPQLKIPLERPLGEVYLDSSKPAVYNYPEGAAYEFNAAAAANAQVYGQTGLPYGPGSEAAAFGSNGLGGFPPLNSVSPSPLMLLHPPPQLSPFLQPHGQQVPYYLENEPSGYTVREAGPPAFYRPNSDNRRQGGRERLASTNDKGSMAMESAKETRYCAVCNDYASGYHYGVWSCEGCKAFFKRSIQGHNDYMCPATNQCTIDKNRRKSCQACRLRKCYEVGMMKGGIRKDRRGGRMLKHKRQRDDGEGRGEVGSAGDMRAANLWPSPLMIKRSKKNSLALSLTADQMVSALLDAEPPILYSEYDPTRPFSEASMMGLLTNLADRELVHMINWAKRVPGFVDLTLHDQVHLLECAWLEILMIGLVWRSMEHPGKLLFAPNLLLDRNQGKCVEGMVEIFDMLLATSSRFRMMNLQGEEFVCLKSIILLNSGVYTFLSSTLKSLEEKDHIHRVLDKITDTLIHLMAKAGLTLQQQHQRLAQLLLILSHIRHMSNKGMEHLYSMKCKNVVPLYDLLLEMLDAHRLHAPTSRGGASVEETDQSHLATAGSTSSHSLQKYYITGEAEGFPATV
Bile acid receptor (Homo sapiens), sequence (Q96RI1 whole entry, looked up, the tested form may be a part): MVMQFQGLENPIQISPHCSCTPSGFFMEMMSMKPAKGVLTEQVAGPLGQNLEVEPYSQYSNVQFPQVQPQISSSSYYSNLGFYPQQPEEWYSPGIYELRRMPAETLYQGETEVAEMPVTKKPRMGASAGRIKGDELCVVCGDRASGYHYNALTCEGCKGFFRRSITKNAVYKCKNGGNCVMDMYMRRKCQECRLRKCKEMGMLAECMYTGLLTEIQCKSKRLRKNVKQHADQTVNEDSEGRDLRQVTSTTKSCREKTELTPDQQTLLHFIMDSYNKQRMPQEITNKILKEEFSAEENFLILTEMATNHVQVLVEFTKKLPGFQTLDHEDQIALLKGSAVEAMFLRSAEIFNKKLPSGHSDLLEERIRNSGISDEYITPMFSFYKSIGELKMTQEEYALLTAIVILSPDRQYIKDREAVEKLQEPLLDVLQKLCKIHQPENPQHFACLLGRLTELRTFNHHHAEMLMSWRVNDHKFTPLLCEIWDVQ
Retinoic acid receptor RXR-alpha (Homo sapiens), sequence (P19793 whole entry, looked up, the tested form may be a part): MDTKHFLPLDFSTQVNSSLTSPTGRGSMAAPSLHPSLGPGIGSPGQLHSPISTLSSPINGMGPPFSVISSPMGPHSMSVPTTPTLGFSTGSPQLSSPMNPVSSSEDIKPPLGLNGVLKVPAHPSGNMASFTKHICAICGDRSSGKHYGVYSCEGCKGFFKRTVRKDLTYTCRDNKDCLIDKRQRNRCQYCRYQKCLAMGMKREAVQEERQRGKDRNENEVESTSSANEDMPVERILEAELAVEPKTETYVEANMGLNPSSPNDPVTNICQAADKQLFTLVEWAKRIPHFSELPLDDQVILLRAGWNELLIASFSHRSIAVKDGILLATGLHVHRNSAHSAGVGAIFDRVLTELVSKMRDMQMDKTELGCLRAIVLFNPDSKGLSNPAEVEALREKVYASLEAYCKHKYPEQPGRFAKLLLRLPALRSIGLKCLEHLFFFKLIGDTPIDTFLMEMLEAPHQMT

CO[C@H]1/C=C/O[C@@]2(C)Oc3c(C)c(O)c4c(O)c(c(/C=N/N5CCN(C)CC5)c(O)c4c3C2=O)NC(=O)/C(C)=C\C=C\[C@H](C)[C@H](O)[C@@H](C)[C@@H](O)[C@@H](C)[C@H](OC(C)=O)[C@@H]1C
inactive: [1] | [2] | [3] | [4] | [5] | [6]

O=C(O)c1ccccc1C(=O)OCc1ccccc1
inactive: [7] | [8] | [9] | [2] | [3] | [4] | [5]

CC1(C)NC(=O)N(c2ccc([N+](=O)[O-])c(C(F)(F)F)c2)C1=O
inactive: [1] | [10] | [9] | [2] | [3] | [4] | [5]

O=C=NCCCCCCN=C=O
inactive: [1] | [7] | [8] | [9] | [2] | [3] | [4] | [5]

COc1cccc([C@H](O)C2CCN(CCc3ccc(F)cc3)CC2)c1OC
active: [11] 27 µM | [6] 1.81 µM | [12] 1.22 µM | [14] 9.1 µM
inactive: all other assays above

OC12N=C(c3ccccc3)SC1Cc1cc(Cl)ccc12 (centres undefined)
active: [10] 71.7 µM | [9] 31.4 µM | [3] 30 µM | [11] 32.8 µM | [12] 17.7 µM | [13] 28.5 µM | [14] 17.6 µM
inactive: all other assays above

CC(C)(O)c1ccc(CNC(=O)c2cccnc2Oc2ccc3nonc3c2)cc1
inactive: [1] | [7] | [8] | [2] | [4] | [5]

CCCCOC(=O)CC(CC(=O)OCCCC)(OC(C)=O)C(=O)OCCCC
inactive: [1] | [9] | [2] | [4] | [5]
active: [10] 9.51 µM

CC[C@H](NC(=O)c1cc(F)ccc1NS(=O)(=O)c1cccc2cccnc12)c1ccccc1
inactive: [1] | [7] | [8] | [9] | [2] | [3] | [4] | [5]
active: [10] 31.9 µM

O=CCCCC=O
inactive: [7] | [8] | [9] | [3] | [4] | [5]
active: [10] 40.2 µM | [2] 50 µM
